This note sets out measurements from PubChem BioAssay (Tox21).

“And” between values parts separate entries of the source, which are not always exact repeats. Identical values can stand only once. A number with no mark means an inactive call. The source made the active and inactive calls. Calls follow the shape of the dose curve; as a rule, active = well fitted curve in the direction sought with a large enough effect in the repeat runs; inconclusive = weak or mixed curves; inactive = flat fitted curve, though single readings scatter.
% is scaled to controls: 0 for no effect and ±100 for the full control effect; potency is read from the fitted curve at half-maximal effect.

A short description of this assay: qHTS assay to test for compound auto fluorescence at 535 nm (green) in HepG2 cells (AID 720675). The settings on record: green autofluorescence 485/535 nm, 1 h; series mostly up to 91.3 µM; fluorescence, % of fluorescein control: at the top concentration. An excerpt: National Center for Advancing Translational Sciences [NCATS]
NIH Chemical Genomics Center [NCGC]
U.S. Environmental Protection Agency [EPA]
National Institutes of Environmental Health Sciences [NIEHS]
National Toxicology Program [NTP]
U.S. Food and Drug Administration [FDA]
Compound auto fluorescence often interferes with screening of the compound library against various biological targets and signaling pathways. Some of these compounds may have fluorophoric properties. Such properties may interfere with the assay outputs resulting in false positives and/or negatives. To decrease such complications and ensure the compound activities are relevant in terms of biological response, the Tox21 10K compound library was screened for auto fluorescence.
From the fluorophores used as reporter signals in our screening assays, the auto fluorescence equivalencies of compounds against three fluorophores have been evaluated: Triamterene, Fluorescein and Rose Bengal sodium for blue, green and red fluorescence, respectively. The fluorescence intensities were measured using Excitation/Emission wavelengths at 405/460nm, 485/535nm and 540/590nm for blue, green and red labels, respectively. This assay includes the green fluorescence data.
Tox21 Assay Protocol Summary:
2,000 HepG2 cells in 5 uL of culture medium (MEM containing 10% FBS) per well were dispensed into black wall/clear bottom 1536-well plates using a Multidrop Combi Dispenser (ThermoFisher Scientific, Waltham, MA). The assay plates were incubated overnight at 37 C to allow cell attachment to the well bottom, followed by the transfer of 23 nL compound or DMSO vehicle by a pintool work station (Kalypsys , San Diego, CA). After the assay plates were incubated for 1 hr at 37 C and 5% CO2, fluorescence intensities in the assay plates were measured by an Envision (PerkinElmer, Shelton, CT) plate reader using three labels for measuring blue, green and red fluorescence at […] 460, 535 and 590 nm respectively.
A general note: In qHTS, concentration-response curves come from the screen itself.
For the compound `CCN(CC)CCCN(c1ccccc1)C1Cc2ccccc2C1`, the “fluorescence, % of fluorescein control” value is 0.0003% [at 46 µM].

For the compound `CC(C)N=C(N)/N=C(\N)Nc1ccc(Cl)cc1`, the fluorescence, % of fluorescein control is -0.0393% [at 18.6 µM].

Turning to `NC1(c2ccc(-c3nc4ccn5c(=O)[nH]nc5c4cc3-c3ccccc3)cc2)CCC1`, the “fluorescence, % of fluorescein control” value is -0.0202% [at 46 µM].

Turning to `NCCCC(O)(P(=O)(O)O)P(=O)(O)O`, the “fluorescence, % of fluorescein control” value was -0.103% [at 46 µM].

Take `CC(C)c1ccc(O)c(C(C)C)c1`: the “fluorescence, % of fluorescein control” value is 0.112%.

Consider `O=Cc1ccc(F)cc1`, for which the “fluorescence, % of fluorescein control” value was -0.0889%.

`CN(C)c1ccc(N=NS(=O)(=O)O)cc1`: the “fluorescence, % of fluorescein control” value is -0.494%.

For the compound `c1ccc(Nc2cccc3ccccc23)cc1`, the Potency result was “inactive”.

Turning to `CCCCCCOc1cc(C)c(O)c(C)c1C`, the “fluorescence, % of fluorescein control” value is 0.0286% [at 95.7 µM].

As for `C[C@]12CC[C@H]3C(=CCc4cc(O)ccc43)[C@@H]1CCC2=O`, the “fluorescence, % of fluorescein control” value is 0.187%.

For the compound `C/C=C/C=N/NC(=O)c1ccncc1`, the “fluorescence, % of fluorescein control” value is -0.0411% [at 46 µM].

Consider `CC(C(O)c1ccccc1)N(C)CCOC(c1ccccc1)c1ccccc1` (stereo not given), for which the “fluorescence, % of fluorescein control” value was -0.0103% [at 46 µM].

Regarding `c1cc(OCC2CO2)cc(OCC2CO2)c1` (stereo not given), the “fluorescence, % of fluorescein control” value is -0.103%.

As to `CC(CN(C)C)CN1c2ccccc2CCc2ccccc21` (stereo not given), the fluorescence, % of fluorescein control was -0.198% [at 18.6 µM].

In the case of `C=C(C)C(=O)OCCC[Si](Cl)(Cl)Cl`, the “fluorescence, % of fluorescein control” value is -0.041%.

For `C[C@@]12C(=O)OC(=O)[C@]1(C)C1CCC2O1`, the fluorescence, % of fluorescein control is -0.0054% [at 18.6 µM].

With `O=C1C=CC(=O)N1c1ccccc1`, the “fluorescence, % of fluorescein control” value is -0.104%.

As to `Clc1ccc(C(Cn2ccnc2)OCc2ccsc2Cl)c(Cl)c1` (stereo not given), the “fluorescence, % of fluorescein control” value is 0.0815% [at 46 µM].

With `CCOC(=O)N1CCC(=C2c3ccc(Cl)cc3CCc3cccnc32)CC1`, the Potency result is “inactive”.

With `COc1ccc2sc(C(=O)Nc3nnn[nH]3)c(OC(C)C)c2c1`, the “fluorescence, % of fluorescein control” value is 0.034%.

For `CCN(CC)CCSC(=O)C(c1ccccc1)c1ccccc1`, the Potency entry was “inactive”.

Turning to `Cc1ccc(N)cc1O`, the “fluorescence, % of fluorescein control” value is 0.63%.

Take `COC(=O)[C@]1(C)CCC[C@@]2(C)[C@H]1CC=C1C=C(C(C)C)CC[C@@H]12`: the “fluorescence, % of fluorescein control” value was -0.107%.

Turning to `CC(NCCC(c1ccccc1)c1ccccc1)c1ccccc1` (stereo not given), the “fluorescence, % of fluorescein control” value was -0.0279% [at 46 µM].

For `CCCCCCCC/C=C\CCCCCCCC(=O)OCCOC(=O)CCCCCCC/C=C\CCCCCCCC`, the “fluorescence, % of fluorescein control” value was 0.351% [at 95.7 µM].

As to `Cc1c(C)n(Cc2ccccc2)c2ccc(C(=O)OCCN(C)C)cc12`, the “fluorescence, % of fluorescein control” value is 0.0952% [at 46 µM].

As to `CCCCC(CC)COC(=O)c1ccc(O)cc1` (stereo not given), the Potency result is “inactive”.

For `CNC(=O)c1cc(Oc2ccc(NC(=O)Nc3ccc(Cl)c(C(F)(F)F)c3)cc2)ccn1`, the “fluorescence, % of fluorescein control” value was -0.0113% [at 46 µM].

As to `O=C1OC(=O)c2cccc3cccc1c23`, the “fluorescence, % of fluorescein control” value was 0.0016%.

Take `Cc1occc1SSc1ccoc1C`: the “fluorescence, % of fluorescein control” value is 0.0377%.

Consider `COc1cc(C(C)C)c2c(c1)S(=O)(=O)N(COc1cc(=O)n3cccc(OCCN4CCCCC4)c3n1)C2=O`, for which the fluorescence, % of fluorescein control was -0.0646% [at 18.6 µM].

As to `Cc1cc2c(C(C)C)c(O)c(O)c(C=O)c2c(O)c1-c1c(C)cc2c(C(C)C)c(O)c(O)c(C=O)c2c1O`, the “fluorescence, % of fluorescein control” value was -0.123% [at 46 µM].

`CCN=c1cc2oc3cc(NCC)c(C)cc3c(-c3ccccc3C(=O)OCC)c-2cc1C`: the Potency is 39.8 µM (active) and 35.5 µM (active).

As for `C=CC(=O)OCC(O)COc1ccccc1` (stereo not given), the “fluorescence, % of fluorescein control” value was -0.165%.

For `C1CC(COCC2CO2)CCC1COCC1CO1` (stereo not given), the “fluorescence, % of fluorescein control” value is -0.0873%.

`CC(C)(C)C1=CC(=O)C=C(C(C)(C)C)C1=O`: the “fluorescence, % of fluorescein control” value is -0.0952%.

For the compound `CC(=O)Oc1ccc(C2(c3ccc(OC(C)=O)cc3)C(=O)Nc3ccccc32)cc1`, the Potency entry is “inactive”.

Consider `O=Nc1ccc(NO)cc1`, for which the “fluorescence, % of fluorescein control” value is -0.0045% [at 95.7 µM].

Turning to `O=C(O)Cc1ccc(OCCNC[C@H](O)c2ccccc2)cc1`, the “fluorescence, % of fluorescein control” value is 0.0456% [at 46 µM].

In the case of `CC(COC(=O)c1ccccc1)OC(=O)c1ccccc1` (stereo not given), the “fluorescence, % of fluorescein control” value was 0.0206%.
